The target of experiment [1] is T1, Serine/threonine-protein kinase Sgk3 (Homo sapiens) (UniProt Q96BR1).
T1 sequence (whole entry): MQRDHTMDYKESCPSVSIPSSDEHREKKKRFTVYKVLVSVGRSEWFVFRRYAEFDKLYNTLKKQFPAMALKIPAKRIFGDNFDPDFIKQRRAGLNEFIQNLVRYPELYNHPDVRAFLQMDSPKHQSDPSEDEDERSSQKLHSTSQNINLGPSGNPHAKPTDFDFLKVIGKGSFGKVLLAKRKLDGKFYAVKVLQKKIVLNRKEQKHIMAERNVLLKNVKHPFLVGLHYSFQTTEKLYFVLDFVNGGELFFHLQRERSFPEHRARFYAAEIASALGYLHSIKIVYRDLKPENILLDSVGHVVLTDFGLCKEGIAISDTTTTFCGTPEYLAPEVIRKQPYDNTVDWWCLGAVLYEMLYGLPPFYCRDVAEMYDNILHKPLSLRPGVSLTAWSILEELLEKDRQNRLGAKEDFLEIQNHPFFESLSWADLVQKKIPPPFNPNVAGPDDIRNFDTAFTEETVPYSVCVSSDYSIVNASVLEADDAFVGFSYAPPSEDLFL
The conditions noted are these: at 1 µM.

Experiment [2] deals with T1, Serine/threonine-protein kinase Sgk3 (Homo sapiens). The conditions noted are these: at 10 µM.
For experiment [3], the target named is Serine/threonine-protein kinase SIK1 (Homo sapiens) (UniProt P57059). Conditions: at 1 µM.
Sequence of Serine/threonine-protein kinase SIK1 (Homo sapiens) (P57059 whole entry): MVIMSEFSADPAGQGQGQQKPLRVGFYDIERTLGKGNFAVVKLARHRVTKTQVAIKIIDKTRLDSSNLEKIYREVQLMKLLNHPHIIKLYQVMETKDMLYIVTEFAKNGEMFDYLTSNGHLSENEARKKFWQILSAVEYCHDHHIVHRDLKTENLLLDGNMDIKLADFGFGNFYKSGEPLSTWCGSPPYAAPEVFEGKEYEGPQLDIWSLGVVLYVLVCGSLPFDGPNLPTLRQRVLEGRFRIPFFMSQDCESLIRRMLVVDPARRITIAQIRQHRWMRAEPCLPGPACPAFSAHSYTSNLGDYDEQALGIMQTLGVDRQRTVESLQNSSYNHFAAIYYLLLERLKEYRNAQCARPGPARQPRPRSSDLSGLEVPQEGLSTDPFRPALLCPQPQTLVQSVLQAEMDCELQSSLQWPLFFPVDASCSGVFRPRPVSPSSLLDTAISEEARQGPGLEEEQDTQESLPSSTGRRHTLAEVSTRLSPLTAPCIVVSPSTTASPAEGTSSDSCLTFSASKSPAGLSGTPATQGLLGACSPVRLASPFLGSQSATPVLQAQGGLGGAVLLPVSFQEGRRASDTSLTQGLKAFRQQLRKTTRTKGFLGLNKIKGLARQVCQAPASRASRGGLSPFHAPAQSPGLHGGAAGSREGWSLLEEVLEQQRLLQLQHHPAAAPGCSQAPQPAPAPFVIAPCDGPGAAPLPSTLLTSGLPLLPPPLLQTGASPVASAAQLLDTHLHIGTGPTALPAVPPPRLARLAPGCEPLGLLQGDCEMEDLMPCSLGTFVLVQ
The target in experiment [4] is SRSF protein kinase 2 (Homo sapiens) (UniProt P78362). Conditions: at 1 µM.
Sequence of SRSF protein kinase 2 (Homo sapiens) (P78362 whole entry, looked up): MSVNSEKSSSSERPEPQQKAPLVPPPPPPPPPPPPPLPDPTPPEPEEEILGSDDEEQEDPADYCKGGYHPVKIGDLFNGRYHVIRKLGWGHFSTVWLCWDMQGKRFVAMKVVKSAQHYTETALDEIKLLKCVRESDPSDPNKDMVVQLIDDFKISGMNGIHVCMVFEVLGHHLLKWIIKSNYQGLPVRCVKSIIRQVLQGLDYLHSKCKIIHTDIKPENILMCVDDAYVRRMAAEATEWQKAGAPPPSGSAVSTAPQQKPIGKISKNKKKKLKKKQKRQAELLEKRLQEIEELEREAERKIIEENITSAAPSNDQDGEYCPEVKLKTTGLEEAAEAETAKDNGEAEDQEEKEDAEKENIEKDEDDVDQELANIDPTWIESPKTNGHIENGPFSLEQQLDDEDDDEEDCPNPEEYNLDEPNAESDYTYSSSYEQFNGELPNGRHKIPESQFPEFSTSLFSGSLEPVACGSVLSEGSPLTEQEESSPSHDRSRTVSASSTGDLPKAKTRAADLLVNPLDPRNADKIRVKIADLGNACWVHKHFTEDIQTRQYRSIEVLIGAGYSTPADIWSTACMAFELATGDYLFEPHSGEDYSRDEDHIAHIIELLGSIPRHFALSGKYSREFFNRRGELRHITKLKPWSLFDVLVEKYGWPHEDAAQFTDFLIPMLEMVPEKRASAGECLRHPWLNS
For experiment [5] the target is unchanged. Conditions: at 10 µM.
For experiment [6], the target named is Serine/threonine-protein kinase SIK1 (Homo sapiens) (UniProt P57059). The conditions noted are these: at 10 µM.
The target in experiment [7] is SRSF protein kinase 1 (Homo sapiens) (UniProt Q96SB4). The conditions noted are these: at 1 µM.
Sequence of SRSF protein kinase 1 (Homo sapiens) (Q96SB4 whole entry): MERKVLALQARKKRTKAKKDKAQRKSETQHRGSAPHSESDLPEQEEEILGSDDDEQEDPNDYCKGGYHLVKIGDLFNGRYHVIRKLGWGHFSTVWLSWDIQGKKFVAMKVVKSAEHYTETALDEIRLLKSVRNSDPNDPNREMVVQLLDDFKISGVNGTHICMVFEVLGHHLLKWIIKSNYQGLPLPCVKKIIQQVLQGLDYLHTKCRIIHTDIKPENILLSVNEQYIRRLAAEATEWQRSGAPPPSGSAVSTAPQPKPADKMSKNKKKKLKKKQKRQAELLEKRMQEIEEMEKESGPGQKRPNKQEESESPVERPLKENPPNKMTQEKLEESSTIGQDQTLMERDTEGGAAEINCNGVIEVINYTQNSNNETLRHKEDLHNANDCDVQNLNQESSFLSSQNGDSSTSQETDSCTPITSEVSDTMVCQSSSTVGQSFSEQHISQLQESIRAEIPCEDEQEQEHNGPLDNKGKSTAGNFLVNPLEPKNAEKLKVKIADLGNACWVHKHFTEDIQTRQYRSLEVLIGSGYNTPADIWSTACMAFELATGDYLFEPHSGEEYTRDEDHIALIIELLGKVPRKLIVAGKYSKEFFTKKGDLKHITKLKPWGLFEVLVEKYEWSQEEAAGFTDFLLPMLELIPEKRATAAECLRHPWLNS
Experiment [8] has the same target. The conditions noted are these: at 10 µM.

The term residual activity denotes the signal under treatment as a percentage of the control signal.

`O=C(Nc1nc2ccccc2n1CCN1CCOCC1)c1cccc([N+](=O)[O-])c1`: in experiment [1], the residual activity came to 108%.

As to `c1ccc(-c2n[nH]c3c2oc2ccccc23)cc1`, the residual activity in experiment [1] came to 94%.

Turning to `Nc1ncnc2c1c(-c1ccc(Oc3ccccc3)cc1)cn2C1CCCC1`, the residual activity in experiment [1] came out at 104%.

With `CCc1nc(-c2ccc(OC)cc2)[nH]c1-c1ccncc1`, the residual activity in experiment [1] was found to be 115%; in experiment [2] it was 79%; in experiment [3], 139%; in experiment [4] it was 102%; in experiment [5], 74%.

`O=C(O)c1ccc2c3c1cccc3c(=O)n1c3ccccc3nc21`: the residual activity in experiment [1] came out at 105%.

As to `CNc1cc2c(Nc3cccc(Br)c3)ncnc2cn1`, the residual activity in experiment [1] is 103%.

Turning to `O=C1c2ccccc2-[n+]2ccc3c([nH]c4ccccc43)c21`, the residual activity in experiment [1] came out at 99%.

With `O=Nc1c(-c2c(O)[nH]c3ccccc23)[nH]c2ccccc12`, the residual activity in experiment [1] is 89%.

In the case of `CCCCc1c(-c2ccc(OC)cc2)[nH]c2nccnc12`, the residual activity in experiment [1] came out at 100%.

As to `O=C1Nc2cc(Br)ccc2/C1=C1/Nc2ccccc2/C1=N\O`, the residual activity in experiment [1] was determined as 86%.

As to `Nc1nc(Nc2ccc(S(N)(=O)=O)cc2)nn1C(=O)c1c(F)cccc1F`, the residual activity in experiment [1] came to 106%.

In the case of `Cn1sc(=O)n(Cc2ccccc2)c1=O`, in experiment [1], the residual activity turned out to be 99%.

`O=c1cc(N2CCOCC2)oc2c1ccc1ccccc12`: the residual activity in experiment [1] was 97%.

Turning to `Cc1cc(Nc2nc(-c3ccccc3)nc3ccccc23)n[nH]1`, in experiment [1], the residual activity was determined as 107%.

In the case of `CC(C)[C@H](CO)Nc1nc(Nc2cccc(Cl)c2)c2ncn(C(C)C)c2n1`, the residual activity is 97% in experiment [2]; 85% in experiment [3]; 16% in experiment [6]; 52% in experiment [7]; -1% in experiment [8]; 32% in experiment [4]. Besides, the residual activity in experiment [5] worked out at 2%.

For `Cc1nc2cc3nc(-c4cccs4)cnc3cc2n1C`, in experiment [1], the residual activity came to 94%.

For the compound `NCCNc1ncc(C(N)=O)c(Nc2cccc(C(F)(F)F)c2)n1`, the residual activity in experiment [1] was 82%.

Regarding `N/C(=N\[N+](=O)[O-])N/N=C\c1ccc(-c2cccc([N+](=O)[O-])c2)o1`, the residual activity in experiment [1] turned out to be 127%; in experiment [2], 81%; in experiment [4], 99%; in experiment [5] it was 88%.

For `COc1cc(OC)c(/C=C2\C(=O)Nc3ccccc32)c(OC)c1`, the residual activity amounted to 92% in experiment [1]; 84% in experiment [2]; 106% in experiment [3]; 93% in experiment [6]; 104% in experiment [4]; 86% in experiment [5].

Consider `Cc1nc(-c2ccccc2)c(-c2ccncc2)o1`, for which, in experiment [1], the residual activity is 108%.

As to `CC(C)[C@H](CO)Nc1nc(Nc2cc(N)cc(Cl)c2)c2ncn(C(C)C)c2n1`, the residual activity in experiment [1] is 98%.

As to `O=C1Nc2ccc(Cl)cc2/C1=C/c1cc(Cl)c(O)c(Cl)c1`, the residual activity in experiment [1] was 95%.

Take `O=C1NC(=O)c2c1c1c3ccccc3[nH]c1n1cncc21`: in experiment [1], the residual activity amounted to 87%.

Regarding `COc1ccc(S(=O)(=O)N(CCO)c2ccccc2CN(C)C/C=C/c2ccc(Cl)cc2)cc1`, the residual activity in experiment [1] came to 98%.

`CC(C)n1cnc2/c(=N/c3cccc(Cl)c3)nc(NCCO)[nH]c21`: the residual activity in experiment [1] was 107%.

Regarding `O=C1NC(=O)/C(=C/c2ccc3c(c2)OC(F)(F)O3)S1`, the residual activity in experiment [1] came to 109%.

In the case of `CCN1/C(=C/C(C)=O)Sc2ccc(OC)cc21`, in experiment [1], the residual activity came out at 100%.

Turning to `COc1cccc(-c2cc(=O)c3ccccc3o2)c1N`, the residual activity in experiment [1] was found to be 104%.

On to `COc1ccc2c(c1)c(C1=C(c3c[nH]c4ccccc34)C(=O)NC1=O)cn2CCCN(C)C`, for which the residual activity in experiment [1] came out at 96%.
